Data as given in PubChem BioAssay (NCI).
About 79,000 compounds went through this panel and 15% of them were active in at least one assay; those are over-represented in the sample as a whole. Cut-off read from the data, not from the text of the source: active = growth inhibition above about 70%; inactive = the rest.

Legend:
[1] = NCI Yeast Anticancer Drug Screen. Data for the rad50 strain (AID 155);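 note: 0% = growth of vehicle-only cultures of the same strain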; details: S. cerevisiae rad50 strain growth inhibition; at 50.0 µM; stronger effect = higher value
Summary of the method: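 Relative growth inhibition (compound vs vehicle) was measured in yeast with a defined repair-gene alteration.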

[2] = NCI Yeast Anticancer Drug Screen. Data for the mec2-1 strain (AID 157); details: S. cerevisiae mec2-1 strain, at 50.0 µM, stronger effect = higher value
Summary of the method: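 Growth inhibition is read against vehicle-treated controls after compound exposure of the mec2-1 yeast strain, which is defective in DNA damage repair or cell cycle control.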

[3] = NCI Yeast Anticancer Drug Screen. Data for the sgs1 mgt1 strain (AID 161);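 note: 0% = growth of cultures given vehicle only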; details: S. cerevisiae sgs1 mgt1 strain, at 50.0 µM, stronger effect = higher value
Summary of the method: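 Growth of a repair-deficient yeast mutant was monitored after compound treatment and expressed as inhibition relative to vehicle-treated cultures.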

[4] = NCI Yeast Anticancer Drug Screen. Data for the cln2 rad14 strain (AID 165);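 note: 0% = growth equal to vehicle treated cultures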; details: S. cerevisiae cln2 rad14 strain, at 50.0 µM, stronger effect = higher value
Summary of the method: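 Growth inhibition, relative to vehicle-treated controls, is the read-out. The test organism is a yeast strain with defined genetic alterations, cln2 rad14.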

[5] = NCI Yeast Anticancer Drug Screen. Data for the bub3 strain (AID 167); details: S. cerevisiae bub3 mutant strain, at 50.0 µM, stronger effect = higher value
Summary of the method: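 Screening used yeast with an engineered genetic alteration affecting cell cycle control. Compound-exposed cultures were compared with vehicle cultures, and reduced growth was taken as inhibition.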

[6] = NCI Yeast Anticancer Drug Screen. Data for the mlh1 rad18 strain (AID 175); details: S. cerevisiae mlh1 rad18 strain growth inhibition; at 50.0 µM; stronger effect = higher value
Summary of the method: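 Cells of a genetically altered yeast strain, deficient in DNA damage repair, were treated with compound. Their growth was then compared with that of vehicle-treated cultures to give inhibition.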

Measured: growth inhibition

Cc1cccc(C)c1NC(=O)C(Cl)(Cl)Sc1ccc(Cl)cc1Cl
inactive: [1] 0.3% | [2] -34.9% | [3] 5.9% | [4] 8.65% | [5] -5.2% | [6] -2.6%

CNC(=O)OCc1c(COC(=O)NC)c(-c2ccc(S(=O)(=O)c3ccccc3)cc2)n(C)c1C
inactive: [1] -5.85% | [2] -3.85% | [3] -1.95% | [4] -2.7% | [5] -16.4% | [6] -42.6%

O=C(C[n+]1cccc(Cl)c1)c1ccccc1
inactive: [1] -3.55% | [2] 7.9% | [3] 7.9% | [4] -9.7% | [5] -4.85% | [6] -0.5%

CC(C)CC(NC(=O)CN1C(=O)c2ccccc2C1=O)C(=O)O (stereo unspecified)
inactive: [1] -10.3% | [2] -41.6% | [3] 7.4% | [4] 3.2% | [5] -17% | [6] -24.1%

COc1ccc(-n2c(N)c(C#N)c(C#N)c2-c2cccc([N+](=O)[O-])c2)cc1
inactive: [1] 6% | [2] 9.75% | [3] -62.8% | [4] -3.1% | [5] -18.9% | [6] -48.5%

Cc1cc(C(=O)/C=C(\C(=O)c2ccccc2)c2ccccc2)ccc1Cl
inactive: [1] 18.8% | [2] 10.7% | [3] 6.65% | [4] -0.55% | [5] 0.6% | [6] 11.3%

NC(=S)N/N=C/c1cc([N+](=O)[O-])ccc1O
inactive: [1] 1.95% | [2] -3.4% | [3] 25.9% | [4] 51% | [5] 8.5% | [6] -87.9%

CCN1CC(C(=O)NC(C)C(=O)O)Cc2ccccc21 (stereo unspecified)
inactive: [1] 7.2% | [2] -1.25% | [3] 9.15% | [4] -31% | [5] 1.45% | [6] -8%

CSc1n[nH]c(SC)n1
inactive: [1] -4.3% | [2] -15.2% | [3] -4.15% | [4] 4.65% | [5] -11.2% | [6] -5.9%

NC(=O)N1CCCCC1
inactive: [1] 7.2% | [2] -6.6% | [3] 24.4% | [4] 7.2% | [5] 13.9% | [6] 4.65%

CCN(Cc1ccc(CN(CC)C(=O)c2c(-c3ccccc3)noc2C)cc1)C(=O)c1c(-c2ccccc2)noc1C
inactive: [1] 13.6% | [2] -8.1% | [3] 5.1% | [4] 17.8% | [5] 0.2% | [6] -13.6%

COC(=O)c1ccccc1C1CN=NC12Cc1c(ccc3c1CCC3)C2=O (stereo unspecified)
inactive: [1] -4.35% | [2] -5.95% | [3] -15.1% | [4] -9.7% | [5] 27.9% | [6] -0.85%

O=c1[nH]nc(-c2ccccc2)n1-n1cccc1
inactive: [1] -9.25% | [2] -26.1% | [3] -5.95% | [4] -3.6% | [5] -12.3% | [6] -6.25%

Nc1ncnc2nc(I)[nH]c12
inactive: [1] -1.45% | [2] 1.25% | [3] -4.55% | [4] -6.75% | [5] 26.7% | [6] 7.3%

CCOC(=O)C(C(=O)OCC)=C1N[C@H](C(=O)OCC)CS1
inactive: [1] -0.8% | [2] -17.5% | [3] -15.8% | [4] 13% | [5] -6.7% | [6] -22.8%

COc1ccc(C2=C(N)c3cc(OC)ccc3C2=O)cc1
inactive: [1] 41.1% | [2] 12.3% | [3] 33% | [4] -0.3% | [5] 32.1% | [6] -24.8%

O=C(NC1CC1)C1CC1
inactive: [1] -20.2% | [2] -12.8% | [3] -1.45% | [4] -17.4% | [5] 1.7% | [6] -1.35%

NNC(=O)c1cccc(C(=O)NN)n1
inactive: [1] 6.25% | [2] 4.9% | [3] 8.55% | [4] 5.85% | [5] 31.1% | [6] 15.1%

COC(=O)C1=C(CO)C2C=CC1C2 (stereo unspecified)
inactive: [1] 3.25% | [2] 26.1% | [3] -1.1% | [4] 6.55% | [5] 6.15% | [6] 6.7%

CN1CNC(=O)c2n[nH]nc21
inactive: [1] -1.25% | [2] 34.5% | [3] -4.15% | [4] -21% | [5] 13.1% | [6] -2.7%

CN(C(=O)c1ccncc1)c1ccccc1
inactive: [1] -11.4% | [2] -33.1% | [3] -14.1% | [4] 3.85% | [5] -31.1% | [6] 8.5%
